Source: the supplement of paper PMC12819154, “High-throughput peptide-centric local stability assay extends protein–ligand identification to membrane proteins, tissues and bacteria” (Nature Structural & Molecular Biology, 2025)

These targets were tested with CN[C@@H]1C[C@H]2O[C@@](C)([C@@H]1OC)n1c3ccccc3c3c4c(c5c6ccccc6n2c5c31)C(=O)NC4 [staurosporine] (assay: log2 fold change of tryptic peptide abundance, ligand vs vehicle (limited proteolysis) (log2 ratio); higher = more trypsin-susceptible (destabilized)). Details: ligand concentration: 20 uM; sample: mouse liver crude lysate; replicate design: treated separately.

Sequence of UniProt O88451 (O88451 whole entry): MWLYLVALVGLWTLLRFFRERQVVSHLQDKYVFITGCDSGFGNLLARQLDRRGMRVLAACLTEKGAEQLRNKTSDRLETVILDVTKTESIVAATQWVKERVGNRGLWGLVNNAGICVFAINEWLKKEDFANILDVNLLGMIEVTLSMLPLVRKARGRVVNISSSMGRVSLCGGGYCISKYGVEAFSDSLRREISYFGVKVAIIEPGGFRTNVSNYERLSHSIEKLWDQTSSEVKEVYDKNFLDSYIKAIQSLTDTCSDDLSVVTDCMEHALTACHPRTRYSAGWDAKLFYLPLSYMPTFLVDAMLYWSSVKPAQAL
Sequence of UniProt O88643 (O88643 whole entry): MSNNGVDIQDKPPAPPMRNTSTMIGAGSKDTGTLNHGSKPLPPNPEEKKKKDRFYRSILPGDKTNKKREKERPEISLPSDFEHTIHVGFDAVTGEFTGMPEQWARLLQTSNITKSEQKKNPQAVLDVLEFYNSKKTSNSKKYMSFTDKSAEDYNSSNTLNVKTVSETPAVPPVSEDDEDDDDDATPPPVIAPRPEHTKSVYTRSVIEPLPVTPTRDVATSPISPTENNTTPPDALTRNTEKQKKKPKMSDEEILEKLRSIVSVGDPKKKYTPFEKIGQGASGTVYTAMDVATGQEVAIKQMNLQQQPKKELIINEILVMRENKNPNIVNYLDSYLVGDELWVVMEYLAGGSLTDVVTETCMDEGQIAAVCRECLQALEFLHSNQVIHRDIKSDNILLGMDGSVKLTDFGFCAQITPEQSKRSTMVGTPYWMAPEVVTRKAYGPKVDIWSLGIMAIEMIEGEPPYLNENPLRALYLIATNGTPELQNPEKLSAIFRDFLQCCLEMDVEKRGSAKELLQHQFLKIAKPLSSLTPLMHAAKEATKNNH
Sequence of UniProt P24604 (P24604 whole entry): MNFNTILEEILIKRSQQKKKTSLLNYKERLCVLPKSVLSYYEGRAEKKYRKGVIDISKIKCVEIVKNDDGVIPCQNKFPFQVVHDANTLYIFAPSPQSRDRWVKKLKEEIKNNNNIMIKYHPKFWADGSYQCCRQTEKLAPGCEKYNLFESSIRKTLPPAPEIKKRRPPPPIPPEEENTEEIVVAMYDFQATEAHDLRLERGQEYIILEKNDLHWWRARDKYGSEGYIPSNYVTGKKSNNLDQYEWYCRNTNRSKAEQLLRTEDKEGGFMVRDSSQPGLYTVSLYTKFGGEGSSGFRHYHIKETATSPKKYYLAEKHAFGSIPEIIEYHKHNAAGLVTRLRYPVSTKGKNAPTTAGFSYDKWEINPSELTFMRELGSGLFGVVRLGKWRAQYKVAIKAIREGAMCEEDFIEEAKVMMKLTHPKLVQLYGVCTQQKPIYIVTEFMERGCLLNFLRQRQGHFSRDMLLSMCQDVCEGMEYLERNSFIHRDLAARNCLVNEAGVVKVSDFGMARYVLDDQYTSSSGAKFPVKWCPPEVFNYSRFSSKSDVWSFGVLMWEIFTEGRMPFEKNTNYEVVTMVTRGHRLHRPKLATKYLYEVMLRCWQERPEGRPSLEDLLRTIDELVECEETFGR
Sequence of UniProt Q9WVJ2 (Q9WVJ2 whole entry): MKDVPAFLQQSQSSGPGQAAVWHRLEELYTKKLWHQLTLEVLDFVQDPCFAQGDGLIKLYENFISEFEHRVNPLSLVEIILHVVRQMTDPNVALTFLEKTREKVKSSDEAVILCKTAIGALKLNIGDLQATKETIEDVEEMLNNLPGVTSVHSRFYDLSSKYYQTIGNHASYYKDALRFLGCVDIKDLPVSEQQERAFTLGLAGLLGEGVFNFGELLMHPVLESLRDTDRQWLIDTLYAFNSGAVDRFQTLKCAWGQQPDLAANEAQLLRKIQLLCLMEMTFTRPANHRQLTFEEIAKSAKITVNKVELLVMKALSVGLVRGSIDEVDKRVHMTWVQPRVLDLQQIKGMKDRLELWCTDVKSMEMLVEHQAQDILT
Sequence of UniProt P51881 (P51881 whole entry): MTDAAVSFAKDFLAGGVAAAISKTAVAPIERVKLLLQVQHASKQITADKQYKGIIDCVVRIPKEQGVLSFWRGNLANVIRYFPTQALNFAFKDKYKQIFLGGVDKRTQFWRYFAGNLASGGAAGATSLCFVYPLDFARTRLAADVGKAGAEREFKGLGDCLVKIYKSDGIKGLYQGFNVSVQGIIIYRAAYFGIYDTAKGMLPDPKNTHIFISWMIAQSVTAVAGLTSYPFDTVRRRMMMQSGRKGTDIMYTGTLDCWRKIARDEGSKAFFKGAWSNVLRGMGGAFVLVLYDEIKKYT
Sequence of UniProt Q921S7 (Q921S7 whole entry): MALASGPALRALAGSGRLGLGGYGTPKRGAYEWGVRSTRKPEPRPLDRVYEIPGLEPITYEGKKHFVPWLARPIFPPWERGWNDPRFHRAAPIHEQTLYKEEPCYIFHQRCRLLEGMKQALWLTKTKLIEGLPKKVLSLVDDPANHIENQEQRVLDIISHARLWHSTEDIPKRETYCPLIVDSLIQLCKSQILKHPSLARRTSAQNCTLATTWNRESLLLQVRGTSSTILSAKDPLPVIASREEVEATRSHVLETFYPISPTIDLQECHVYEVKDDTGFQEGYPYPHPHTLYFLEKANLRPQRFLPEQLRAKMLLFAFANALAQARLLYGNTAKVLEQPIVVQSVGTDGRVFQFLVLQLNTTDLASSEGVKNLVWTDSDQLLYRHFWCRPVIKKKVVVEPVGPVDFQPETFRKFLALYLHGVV
Sequence of UniProt Q61831 (Q61831 whole entry): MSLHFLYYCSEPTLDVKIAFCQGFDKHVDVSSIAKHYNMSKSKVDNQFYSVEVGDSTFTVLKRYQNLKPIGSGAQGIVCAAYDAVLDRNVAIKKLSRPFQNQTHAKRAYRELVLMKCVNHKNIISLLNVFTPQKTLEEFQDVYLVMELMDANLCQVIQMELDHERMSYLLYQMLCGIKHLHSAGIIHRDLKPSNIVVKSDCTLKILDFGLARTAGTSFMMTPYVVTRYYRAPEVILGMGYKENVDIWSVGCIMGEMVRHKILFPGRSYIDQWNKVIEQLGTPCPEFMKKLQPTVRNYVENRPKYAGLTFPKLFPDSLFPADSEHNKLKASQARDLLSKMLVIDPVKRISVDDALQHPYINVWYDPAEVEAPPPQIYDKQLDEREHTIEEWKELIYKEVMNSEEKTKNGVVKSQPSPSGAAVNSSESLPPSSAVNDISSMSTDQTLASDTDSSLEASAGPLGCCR
Sequence of UniProt Q60932 (Q60932 whole entry): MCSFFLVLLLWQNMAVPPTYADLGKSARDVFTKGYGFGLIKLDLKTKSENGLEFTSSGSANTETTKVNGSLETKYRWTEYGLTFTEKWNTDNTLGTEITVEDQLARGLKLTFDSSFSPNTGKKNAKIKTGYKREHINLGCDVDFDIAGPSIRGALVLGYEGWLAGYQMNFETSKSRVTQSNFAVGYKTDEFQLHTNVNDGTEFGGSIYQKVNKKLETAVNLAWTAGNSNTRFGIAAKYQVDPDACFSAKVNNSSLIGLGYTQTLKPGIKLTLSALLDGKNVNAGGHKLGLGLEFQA

Compared with “UniProt Q91VF2 (peptide sequence: TSNMENIK, peptide start residue: 105)”, “UniProt Q60932 (peptide sequence: LTFDSSFSPNTGKK, peptide start residue: 110)” is lower in log2 fold change: 0.598 for the first, -0.605 for the second.

First: UniProt P63158 (peptide sequence: HPDASVNFSEFSKKCSER, peptide start residue: 31)
Second: UniProt Q9QZ05 (peptide sequence: DLKPVNIFLDSDDHVK, peptide start residue: 846)
The log2 fold change of the first is higher: -0.395 for the first, -1.48 for the second.

Going from “UniProt O70551 (peptide sequence: SAEHYTETALDEIR, peptide start residue: 113)” to “UniProt O54988 (peptide sequence: WSSNFKDFLR, peptide start residue: 261)”, the log2 fold change falls from -2.75 to -3.04.

First: UniProt P47809 (peptide sequence: ISPEQHWDFTAEDLK, peptide start residue: 87)
Second: UniProt Q6P9R2 (peptide sequence: EVLEGLEYLHK, peptide start residue: 129)
Sequence (Q6P9R2 whole entry): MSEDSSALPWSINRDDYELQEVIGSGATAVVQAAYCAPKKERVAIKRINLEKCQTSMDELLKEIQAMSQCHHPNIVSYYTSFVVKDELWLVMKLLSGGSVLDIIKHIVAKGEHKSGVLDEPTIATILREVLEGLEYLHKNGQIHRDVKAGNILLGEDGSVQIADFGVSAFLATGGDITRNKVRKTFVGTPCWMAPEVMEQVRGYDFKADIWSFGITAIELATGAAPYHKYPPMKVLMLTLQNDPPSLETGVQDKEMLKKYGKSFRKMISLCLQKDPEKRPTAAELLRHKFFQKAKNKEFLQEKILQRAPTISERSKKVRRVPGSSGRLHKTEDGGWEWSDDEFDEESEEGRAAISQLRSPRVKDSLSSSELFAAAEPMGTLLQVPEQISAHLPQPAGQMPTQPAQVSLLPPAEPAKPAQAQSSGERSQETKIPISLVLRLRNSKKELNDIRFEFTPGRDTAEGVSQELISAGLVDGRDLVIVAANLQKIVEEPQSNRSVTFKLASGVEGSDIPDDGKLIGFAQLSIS
The log2 fold change of the first is higher: -0.533 for the first, -0.823 for the second.

“UniProt O89112 (peptide sequence: AFPNPYADYNK, peptide start residue: 5)” and “UniProt P51881 (peptide sequence: KGTDIMYTGTLDCWRK, peptide start residue: 245)” are within 0.2 log units of each other in log2 fold change: 0.594 for the first, 0.454 for the second.

Going from “UniProt Q6PF93 (peptide sequence: LQALLGDNEK, peptide start residue: 573)” to “UniProt Q64464 (peptide sequence: ALLSPTFTSGR, peptide start residue: 131)”, the log2 fold change falls from -0.345 to -0.724.

Going from “UniProt O89079 (peptide sequence: KYGVVLDEIKPSSAPELQAVR, peptide start residue: 65)” to “UniProt Q9Z2A0 (peptide sequence: HIIKENKVPYVTR, peptide start residue: 120)”, the log2 fold change falls from -0.856 to -2.47.

Going from “UniProt Q9WVJ2 (peptide sequence: GSIDEVDKR, peptide start residue: 322)” to “UniProt Q922S4 (peptide sequence: AMGNRPMEMMDR, peptide start residue: 838)”, the log2 fold change rises from -0.456 to 0.447.

Going from “UniProt Q01705 (peptide sequence: QWTQQHLDAADLR, peptide start residue: 1832)” to “UniProt P11798 (peptide sequence: DLKPENLLLASK, peptide start residue: 136)”, the log2 fold change falls from -0.742 to -3.02.

Going from “UniProt Q8JZU2 (peptide sequence: FIHDQTSSNPK, peptide start residue: 150)” to “UniProt P70451 (peptide sequence: NCLVGENNTLK, peptide start residue: 690)”, the log2 fold change falls from 0.438 to -2.

First: UniProt Q925I1 (peptide sequence: LGKPSLVR, peptide start residue: 278)
Sequence (Q925I1 whole entry): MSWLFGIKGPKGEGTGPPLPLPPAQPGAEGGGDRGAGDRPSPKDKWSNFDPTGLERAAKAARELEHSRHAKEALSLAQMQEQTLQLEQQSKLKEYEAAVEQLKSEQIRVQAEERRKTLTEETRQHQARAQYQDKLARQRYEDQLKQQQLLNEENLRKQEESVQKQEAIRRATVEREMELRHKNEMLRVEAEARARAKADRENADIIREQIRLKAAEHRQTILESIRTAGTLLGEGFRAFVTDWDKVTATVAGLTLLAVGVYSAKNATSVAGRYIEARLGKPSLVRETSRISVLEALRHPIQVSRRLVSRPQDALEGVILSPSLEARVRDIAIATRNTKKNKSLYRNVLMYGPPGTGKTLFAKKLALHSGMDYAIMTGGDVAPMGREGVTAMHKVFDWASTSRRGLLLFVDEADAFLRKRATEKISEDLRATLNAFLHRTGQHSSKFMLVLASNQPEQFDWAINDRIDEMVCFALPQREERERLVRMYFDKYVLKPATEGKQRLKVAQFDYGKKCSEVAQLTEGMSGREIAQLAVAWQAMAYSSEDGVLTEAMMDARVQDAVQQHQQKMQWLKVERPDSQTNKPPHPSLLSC
Second: UniProt Q8R4K2 (peptide sequence: GCVNNTIVAVK, peptide start residue: 203)
The log2 fold change of the first is higher: 0.434 for the first, -2.95 for the second.

Going from “UniProt Q921S7 (peptide sequence: HFVPWLAR, peptide start residue: 65)” to “UniProt Q8BWW9 (peptide sequence: VKPPFVPTIR, peptide start residue: 928)”, the log2 fold change falls from 0.415 to -2.86.

First: UniProt Q8BTH8 (peptide sequence: GSLPWQGLK, peptide start residue: 245)
Second: UniProt Q8CIN4 (peptide sequence: TIVSIGDPK, peptide start residue: 238)
The log2 fold change of the first is higher: -0.593 for the first, -2.05 for the second.

Going from “UniProt P24604 (peptide sequence: ELGSGLFGVVR, peptide start residue: 374)” to “UniProt O88451 (peptide sequence: LWDQTSSEVK, peptide start residue: 225)”, the log2 fold change rises from -0.989 to -0.709.

Compared with “UniProt Q61831 (peptide sequence: DLKPSNIVVK, peptide start residue: 151)”, “UniProt Q9QXX4 (peptide sequence: AGQTTYNGVTDCFRK, peptide start residue: 555)” is higher in log2 fold change: -1.06 for the first, 0.466 for the second.

First: UniProt A2ATU0 (peptide sequence: SSLYSSDIGK, peptide start residue: 380)
Second: UniProt Q05421 (peptide sequence: FGPVFTLHLGQR, peptide start residue: 64)
The log2 fold change of the first is higher: 0.605 for the first, 0.247 for the second.

Going from “UniProt O88643 (peptide sequence: LTDFGFCAQITPEQSKR, peptide start residue: 384)” to “UniProt Q7TSE6 (peptide sequence: LSDFGLCTGLKK, peptide start residue: 228)”, the log2 fold change falls from -2.39 to -2.66.

First: UniProt Q91VJ4 (peptide sequence: DTGHVYAMK, peptide start residue: 110)
Sequence (Q91VJ4 whole entry): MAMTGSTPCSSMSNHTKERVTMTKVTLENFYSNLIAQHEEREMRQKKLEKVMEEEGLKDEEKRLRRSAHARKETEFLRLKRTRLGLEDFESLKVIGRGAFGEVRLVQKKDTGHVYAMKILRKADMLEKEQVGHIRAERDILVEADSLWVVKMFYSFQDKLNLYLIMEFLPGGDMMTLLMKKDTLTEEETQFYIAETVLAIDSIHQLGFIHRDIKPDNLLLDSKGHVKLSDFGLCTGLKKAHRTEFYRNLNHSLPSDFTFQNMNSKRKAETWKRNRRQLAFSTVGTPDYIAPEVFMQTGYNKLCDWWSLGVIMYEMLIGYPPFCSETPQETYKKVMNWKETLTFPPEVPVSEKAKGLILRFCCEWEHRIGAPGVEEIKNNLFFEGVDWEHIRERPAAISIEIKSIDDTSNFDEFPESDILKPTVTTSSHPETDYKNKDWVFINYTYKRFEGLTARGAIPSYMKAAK
Second: UniProt Q9DBN5 (peptide sequence: NEKDLEEIPSNVR, peptide start residue: 804)
The log2 fold change of the first is lower: -3.23 for the first, -1.06 for the second.

First: UniProt O08648 (peptide sequence: IFEGIKHPNLVR, peptide start residue: 1382)
Second: UniProt Q7TMY8 (peptide sequence: HLGYTLCK, peptide start residue: 3630)
The log2 fold change of the first is lower: -0.814 for the first, 0.491 for the second.
